NS1 inh: blocks influenza NS1 protein function; AID 2326; 0.4% of 270,000 active; Potency, µM (top dose mostly 46.1 µM), for the others: at the top dose activity, positive = more growth; calls by dose curve; also: potency is read from the fitted curve at half-maximal effect; actives are rising curves; nearly all actives have a fitted effect of over 50% in size
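OD600 was taken as the measure of yeast growth restored by compound in an NS1-expressing S. cerevisiae strain. Cells had been washed out of glucose medium and diluted 1:100 into galactose -URA medium, pH 6.0.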
Shiga inhibitor: inhibitors of Shiga toxin in Vero cells. inhibition, % at 38.7 µM. Vero cells, Shiga toxin protein synthesis inhibition reporter. 9.2% of 290,000 active; in the data active = inhibition mostly above about 28%, no sharp cut-off; inactive = mostly below about 43%; also: 0% is about no effect
Pf growth 96h: P. falciparum growth inhibition at 96 hours; P. falciparum luciferase reporter growth, 96 h; Potency, µM (titrated, usually from 28.7 µM), inactives show at the top dose activity change, negative = inhibition, usual class: inhibitors; 6.9% of 320,000 active; AID 504834; also: potency is read from the fitted curve at half-maximal effect; % is scaled to controls: 0 for no effect and ±100 for the full control effect
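Parasite growth measured via integrated firefly luciferase reporter in P. falciparum. Infected erythrocytes at 2% hematocrit, 0.05% parasitemia final were treated 96 hours at 37 C under 5% CO2, and luminescence was read.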
Pf growth 48h: P. falciparum growth inhibition at 48 hours (one generation); P. falciparum luciferase growth in erythrocytes, 48 h; Potency, µM (top dose mostly 28.7 µM), for the others: top-dose activity change, negative = inhibition, actives largely listed as inhibitors; AID 504832; 5.9% of 310,000 active; also: potency is read from the fitted curve at half-maximal effect; % is scaled to controls: 0 for no effect and ±100 for the full control effect
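Luminescence readout; reporter = integrated firefly luciferase in P. falciparum. RBC culture at 2% hematocrit, 0.1% parasitemia final, 37 C/5% CO2; decreased signal taken as growth inhibition.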
Sm TGR inh: blocks Schistosoma mansoni thioredoxin glutathione reductase | Q962Y6 | purified TGR, DTNB reduction, TNB absorbance 405 nm | Potency, µM (doses to about 114 µM), for the others: at the top dose activity change, negative = inhibition, most hits filed as inhibitors | 3% of 360,000 active | AID 485364; also: potency is read from the fitted curve at half-maximal effect; % is scaled to controls: 0 for no effect and ±100 for the full control effect; nearly all actives have a fitted effect of over 60% in size
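TGR 20 nM + NADPH 100 uM (dispensed conc.), cpd preinc 15 min RT; start with NADPH (500 uM addition) then DTNB (15 mM addition). Kinetic TNB absorbance, 405 nm filter. Four-parameter Hill fit across titration.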
Cycloheximide cs: affects cycloheximide protein synthesis inhibition readout, counter-screen | cell reporter, cycloheximide protein synthesis inhibition counterscreen | max response, % | 12% of 300,000 active; in the data active = max response mostly above about 13%, no sharp cut-off; inactive = mostly below about 14%; also: read at 38.3 µM for the half of the compounds with a filed dose; 0% is about no effect
* = called active by the depositor; ? = inconclusive; / = not tested or not shown; ! = not active in a repeat; [ ] = remark or other dose. A selection: hits, their analogues and other compounds. The true share with any hit is near 21%. Unless noted, calls follow the shape of the dose curve; as a rule, active = well fitted curve in the direction sought with a large enough effect; inconclusive = small, poorly fitted or top-dose-only effect, or another doubt; inactive = no such curve, though single readings can be large; an effect the other way counts as inactive or inconclusive.

SMILES	NS1 inh	Shiga inhibitor	Pf growth 96h	Pf growth 48h	Sm TGR inh	Cycloheximide cs
CC(C)(C)C1CCC(=NNc2nc3ccccc3[nH]2)CC1 (centres undefined)	/	68*	?	?	-13%	37*
CCOc1ccc2nc(SCC(=O)NCc3ccc(OC)cc3)[nH]c2c1	4%	63*	-10%	-8%	1%	21
CC/C=C(/NC(C)=O)c1ccccc1	/	/	?	37%	2%	/
Oc1ccc2ccccc2c1N=Nc1ccccn1	-181%	18	6.6µM*	?	-7%	15
O=C(c1cnn2c(C(F)F)cc(-c3ccccc3)nc12)N1CCN2CCCC2C1 (centres undefined)	0%	-5	/	?	?	-2
CC(=O)NCCC(=O)Nc1cc(S(=O)(=O)Nc2ccc(Cl)cc2)ccc1N1CCCC1	-3%	-14	?	?	4%	-1
O=C(NC1=NCCS1)c1csc2ccccc12	-161%	59*	0%	257%	-3%	39*
O=C(c1ccccc1)c1ccc(N=Nc2c(O)[nH]c(=O)[nH]c2=O)cc1	11%	18	10%	69%	1%	-2
COc1ccc(S(=O)(=O)N2CCC3(CC2)OCCN3S(=O)(=O)c2ccc(C)cc2)cc1OC	/	/	7%	-2%	-1%	/
N/C(=N\OC(=O)c1ccc2ccccc2c1)c1ccc(Br)cc1	3%	19	293%	13µM*	-8%	6
CC(C)CCNC(=O)c1ccc(-c2ccccc2)cc1	-9%	84*	93%	40%	/	36*
CCC(=O)N1CCN(c2nc3ccc(Br)cc3s2)CC1	-10%	59*	43%	79%	2%	36*
Cc1ccccc1-c1nnc(CS(=O)(=O)c2ccccc2)o1	9%	61*	?	185%	-10%	43*
CC(C)C[C@H](NC(=O)Nc1ccc2c(c1)OCCO2)C(=O)O	3%	53	-14%	20%	5%	14
Cc1ccc(NC(=O)CSc2nc3c(c(=O)[nH]2)CN(Cc2ccccc2)CC3)cc1Cl	/	/	/	/	-1%	/
CN1CCN(C(c2ccccc2Cl)c2sc3nc(-c4ccco4)nn3c2O)CC1 (centres undefined)	/	/	/	/	20%	/
COc1ccc(-c2ccc(NS(=O)(=O)c3cccc(Cl)c3)cc2)nn1	/	/	/	/	-1%	/
CCn1c(=O)c(CCC(=O)NCC2CCCO2)c(C)c2c(C)nn(-c3ccc(C)cc3)c21 (centres undefined)	-8%	-4	-16%	5.2µM*	3%	-1
CCOCC(=O)Nc1cc(C(=O)Nc2ccc(F)cc2)ccc1Cl	-1%	33*	81%	50%	1%	29*
O=C(N/N=C/c1ccc(O)cc1)c1csc2ccccc12	-3%	17	30%	21%	8%	16
Cc1nnc(SCC(=O)NCC2COc3ccccc3O2)s1 (centres undefined)	/	/	12%	?	-8%	/
COc1ccc(NC(=O)CC2C(=O)N(c3ccc(F)cc3)C(=S)N2NC(=O)c2ccc(Cl)cc2)cc1 (centres undefined)	9%	12	58%	24%	-3%	10
CCSc1ccccc1C(=O)Nc1nc2ccccc2c(=O)[nH]1	-15%	17	6%[5.75 µM]	-24%	2%	12
CN(C(=O)CSc1nc2ccccc2s1)c1c(N)n(Cc2ccccc2)c(=O)[nH]c1=O	-1%	10	39%	?	-12%	8
O=C(NNc1nc2cc3c(cc2s1)OCO3)c1ccccc1	28%	90*	53%	64%	-5%	61*
SMILES	NS1 inh	Shiga inhibitor	Pf growth 96h	Pf growth 48h	Sm TGR inh	Cycloheximide cs
COc1ccc(C)c2sc(NC(=O)c3ccc(S(=O)(=O)N(C)C)cc3)nc12	/	/	/	/	0%	/
COc1cnc(-c2ccccn2)nc1Sc1ccc(F)cc1	/	8	1.7µM*	4.7µM*	-4%	-2
O=C(NCC1CCCO1)c1ccc(NS(=O)(=O)c2cccs2)cc1 (centres undefined)	4%	-7	-3%	-3%	-5%	-4
Cc1ccc(/C=N/NC(=O)C2(C)CC2(Br)Br)cc1 (centres undefined)	1%	38	?	3%	0%	13*
COc1ccc(Sc2nc(-c3ccccn3)ncc2OC)cc1	/	24	3.3µM*	3.3µM*	1%	0
CCc1cc2cc(C)cc(C)c2nc1SCC(=O)N1CCN(C(=O)c2ccco2)CC1	-79%	-13	8.3µM*	-24%	-19%	1
CCc1ccc(-c2cc(C)no2)cc1S(=O)(=O)Nc1ccc(Cl)cc1	/	/	/	/	3%	/
OC(Cc1ccccc1)(Cc1ccccc1)c1ccccc1	-19%	/	/	/	/	/
CC1=NNC(=O)C1Cc1ccccc1C (centres undefined)	6%	12	-7%	/	2%	1
CCOC(=O)n1ccc(C(=O)Nc2ccccc2F)n1	-4%	37	?	51%	21%	5
O=C(CCn1c(=O)c2cccn2c2cccnc21)NCc1cccc(Br)c1	/	/	/	/	2%	/
Oc1ccc(/C=N/Nc2nc(-c3ccc(Cl)cc3)cc(C(F)(F)F)n2)cc1	10%	1	?	?	3%	11
Cc1cc(-c2n[nH]c(=S)n2/N=C/c2ccc(C)o2)n[nH]1	5%	8	0%	-2%	-15%	-3
CCCc1ccc2oc(C(=O)NCc3nnc(C)o3)c(C)c2c1	-17%	97*	-1%	-3%	-6%	45*
COc1ccc(C(=O)N2CCCC2=O)cc1	-1%	23	13µM*!	19%	6%	-4
O=c1c2ccccc2ncn1Cc1nc2ccccc2s1	-59%	7	-3%[5.75 µM]	13%	-16%	-2
CCOC(=O)C1(C)/C(=N/Nc2cccc(Cl)c2)C(=O)C(=O)N1c1ccccc1 (centres undefined)	-23%	17	-7%	40%	0%	-5
COC(=O)c1ccc(NC(=S)NCc2ccco2)cc1	0%	29	?	18%	?	12
CCc1ccccc1N(CC)C(=O)c1c(C)oc2ncn(C)c(=O)c12	/	/	/	/	0%	/
O=C(NC1CCCCC1)C1CN(S(=O)(=O)c2ccccc2)CCN1S(=O)(=O)c1ccccc1 (centres undefined)	-2%	16	12µM*	-9%	-8%	1
Cc1cccc(CCNC(=O)C2CCN(c3nc4ccccc4nc3C(F)(F)F)CC2)c1	/	/	/	/	7%	/
CCOC(=O)C(C)S(=O)(=O)c1ccc(C(F)(F)F)cn1 (centres undefined)	8%	-6	10%	13%	8%	1
COc1ccc(CC(=O)NC(C)c2nnc(SCC(=O)c3ccc(Br)cc3)n2C)cc1 (centres undefined)	-10%	-17	?	/	-2%	26

Screening data as filed in PubChem BioAssay.
